The source made the active and inactive calls.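 Rule for the calls: active = z-score of at least 1.8 in each of two replicates, scored against plate mean and spread of sample wells; inactive = the rest.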
Assay: viability rescue of complex I mutant cybrids, primary screen, cell-based, galactose medium, ATP luminescence (AID 1645843);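 note: positive z means more ATP and so rescue of galactose-driven cybrid death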
Conditions: complex I mutant cybrid cells, 72 h, stronger effect = higher value

Row | SMILES | z-score
1 | COC(=O)c1c(NC(=O)c2cccnc2)c2cc(NCc3ccc4c(c3)CCO4)cnc2n1CC(C)C | -1.61 (inactive)
2 | CCN(CC)CCNC(=O)c1cc(-c2cc(C)cs2)cc(S(=O)(=O)N2CCOCC2)c1 | 1.25 (inactive)
3 | COC(=O)CN1C(=O)N(CCc2ccccc2)C2(CCN(Cc3ccc4c(c3)OCCO4)CC2)C1=O | 1.24 (inactive)
4 | Cc1nn(C)cc1CNc1cc(C(=O)NCc2cn3ccccc3n2)cc(S(=O)(=O)NC(C)C)c1 | -0.11 (inactive)
5 | CCN1CCCC1CNC(=O)c1nn(CCOC)c2c1CN(Cc1c(C)nc3sccn13)CC2 (centres undefined) | -0.87 (inactive)
6 | Cn1cc(CN2CC(OCc3cccnc3)CN(Cc3cn[nH]c3-c3ccccc3)CC2=O)cn1 (centres undefined) | 0.715 (inactive)
7 | O=C(Cn1cnc2ccccc21)N1CCc2c(cc(-c3cccc(Cl)c3)c(=O)n2CC2CC2)C1 | -0.315 (inactive)
8 | O=C(c1nn(Cc2ccccn2)c2c1CN(C/C=C/c1ccco1)CC2)N1CCc2ccccc2C1 | -0.345 (inactive)
9 | O=C(Nc1ccccc1Cl)N[C@H]1C[C@H]2C(=O)N[C@H](Cc3ccc(O)cc3)C(=O)N2C1 | -0.455 (inactive)
10 | C[C@H]1NC(=O)[C@H]2CN(C(=O)Oc3ccc(Cl)cc3)CCN2C1=O | 0.585 (inactive)
11 | O=C1N[C@@H](COCc2ccccc2)C(=O)N2C[C@@H](NCc3cnn(-c4cccc(F)c4)c3)C[C@@H]12 | -0.845 (inactive)
12 | Cc1csc(-c2cc(C(=O)NCCC3CCCN3C)cc(S(=O)(=O)N3CCOCC3)c2)c1 (centres undefined) | -1.3 (inactive)
13 | COc1cc(CN2CCc3c(c(C(=O)NCCCN4CCOCC4)nn3C)C2)cc2c1OCO2 | -0.765 (inactive)
14 | CC(C)[C@@H]1NC(=O)[C@@H]2C[C@H](NC(=O)OCc3ccccc3)CN2C1=O | -1.16 (inactive)
15 | CCN1C(=O)N(C)C(=O)C12CCN(Cc1cc3oc(C)c(-c4ccccc4)c3cc1OC)CC2 | 1.74 (inactive)
16 | C[C@H](O)[C@H]1NC(=O)[C@@H]2C[C@H](NC(=O)Nc3cccc(F)c3)CN2C1=O | -0.26 (inactive)
17 | COCCN1C(=O)N(C2Cc3ccccc3C2)C(=O)C12CCN(Cc1cnn(C)c1C)CC2 | 1.21 (inactive)
18 | Cc1ccc(C(C)CCN2CCc3c(c(C(=O)N4CCC(O)CC4)nn3CCc3ccccc3)C2)o1 (centres undefined) | 0.6 (inactive)
19 | COc1cccc(COC2CN(CCc3ccccc3)C(=O)CN(C(=O)CN3CCOC3=O)C2)c1 (centres undefined) | 0.48 (inactive)
20 | Cc1ccnn1CCC(=O)N1CC(=O)N(CC(C)C)CC(OCc2ccccn2)C1 (centres undefined) | 0.98 (inactive)

Row | SMILES | z-score
21 | CN(C)c1ncc(CN2CCc3c(cc(Cc4ccccc4)c(=O)n3Cc3ccc(F)cc3)C2)s1 | -0.525 (inactive)
22 | COc1ccccc1CNC1CCc2c(c(C(=O)N3CCc4ccccc4C3)nn2C)C1 (centres undefined) | 0.07 (inactive)
23 | COc1ccc(CN2C[C@@H](CN3CCOCC3)C[C@@H](C(=O)NCC(C)C)C2)cc1OC | 0.1 (inactive)
24 | CC(C)CCNc1cc(C(=O)N[C@H]2CCCCNC2=O)cc(S(=O)(=O)NC(C)C)c1 | -0.51 (inactive)
25 | COC(=O)c1c(NC(=O)Cc2ccccc2)c2cc(NCc3nccs3)cnc2n1CC(C)C | -1.62 (inactive)
26 | Cn1ccnc1CN1C[C@@H](CN2CCOCC2)C[C@@H](C(=O)N2CCCC2)C1 | -0.64 (inactive)
27 | COc1cc(CN2CCc3c(cc(Cc4ccccc4C)c(=O)n3CC3CC3)C2)ccc1O | -1.32 (inactive)
28 | Cc1csc(-c2cc(C(=O)N(C)C3CCN(C)CC3)cc(S(=O)(=O)N3CCOCC3)c2)c1 | 0.47 (inactive)
29 | COc1ccccc1C(=O)N1CCN2C(=O)[C@@H]3CSCN3C(=O)[C@H]2C1 | -0.395 (inactive)
30 | CN1C(=O)N(Cc2ccccc2)C2(CCN(Cc3nc4ccccc4n3C)CC2)C1=O | -0.11 (inactive)
31 | Cc1cnc(CNC(=O)c2cc(-c3ccccc3)cc(S(=O)(=O)N3CCN(C)CC3)c2)cn1 | -0.045 (inactive)
32 | COC(=O)c1c(NC(=O)C2CC2)c2cc(NC3CCOCC3)cnc2n1Cc1ccccc1 | -0.845 (inactive)
33 | CC(C)CN1CC(OCc2cccc(F)c2)CN(C(=O)Cn2cnc3ccccc3c2=O)CC1=O (centres undefined) | -0.43 (inactive)
34 | C[C@@H](NC(=O)N[C@H]1C[C@H]2C(=O)N[C@H](Cc3ccc(O)cc3)C(=O)N2C1)c1ccccc1 | 0.6 (inactive)
35 | COc1cccc(COC2CN(Cc3ccccn3)C(=O)CN(C(=O)c3ccc(C)s3)C2)c1 (centres undefined) | 0.91 (inactive)
36 | CN1CCCc2cc(C(=O)N3CC(=O)N(Cc4ccccc4)CC(OCc4ccccn4)C3)ccc21 (centres undefined) | 0.21 (inactive)
37 | CC(C)CNC(=O)[C@@H]1C[C@H](CN2CCOCC2)CN(Cc2ccc(O)cc2)C1 | -0.31 (inactive)
38 | COc1ccc(CCn2nc(C(=O)N(C)C)c3c2CCN(C(=O)c2csc4c2CCCC4)C3)cc1 | 1.47 (inactive)
39 | CC(C)CNc1cc(C(=O)NC2Cc3ccccc3C2)cc(S(=O)(=O)NC(C)C)c1 | -1.6 (inactive)
